Source: PubChem BioAssay (National Center for Advancing Translational Sciences (NCATS))
This is a sample that favours compounds with a hit; in the whole collection about 7.3% have one here.
SMN2 splice enh: qHTS Assay for Enhancers of SMN2 Splice Variant Expression. 210,000 tested, 2.8% active. AID 1458, 2008. Potency, µM (series often up to 46.1 µM), inactives show top-dose activity change, positive = activation, most hits filed as activators. HEK293 SMN2-luciferase splicing reporter, luminescence, 30-36 h; also: % of control where 0% means no effect; nearly all actives have a fitted effect of over 55% in size
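HEK293 cells carry an SMN2 […]–luciferase reporter in which exon 7 inclusion puts luciferase in frame. Cells were plated 10-12 h before compound addition, then incubated 30-36 h at 37C. ONE-Glo luminescence was read; sodium butyrate at 4.5 mM final served as control.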
ELG1 genotox: qHTS screen for small molecules that induce genotoxicity in human embryonic kidney (HEK293T) cells expressing luciferase-tagged ELG1; HEK293T ELG1-luciferase reporter, luminescence, 16 h; Potency, µM (top dose mostly 46 µM), without a hit: at the top dose activity change, positive = activation, hits mostly activators; 330,000 tested, 1.3% active; also: % of control where 0% means no effect; nearly all actives have a fitted effect of over 60% in size
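Luminescence read-out: rising ELG1-luciferase signal, reflecting elevated ELG1 protein under genetic stress, flags genotoxic compounds. Cells were treated for 16 hr at 37 °C before ONE-Glo detection.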
Rab9 prom act: qHTS Assay for Rab9 Promoter Activators. Huh7 Rab9 promoter-luciferase reporter, luminescence, 24 h. Potency, µM (titrated, usually from 9.22 µM), for the others: at the highest dose activation, negative = inhibition, actives largely listed as activators. 320,000 tested, 2.8% active. AID 485297, 2010; also: % of control where 0% means no effect; nearly all actives have a fitted effect of over 60% in size
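Huh7 reporter line, Rab9 promoter upstream of luciferase. Compound exposure 24 h at 37 °C in reduced-serum medium with 10% FBS. Read-out: luminescence.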
NPC1 promoter act: qHTS Assay for NPC1 Promoter Activators; Huh7 NPC1 promoter luciferase reporter, 24 h; Potency, µM (doses to about 9.22 µM), for the others: at the highest dose activation, actives largely listed as activators; 320,000 tested, 2.4% active; also: % of control where 0% means no effect; nearly all actives have a fitted effect of over 60% in size
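Huh7 cells stably carrying NPC1 promoter–luciferase, plated in Opti-MEM with 10% FBS for 2 h, were exposed to compound in DMSO for 24 h at 37 °C; luciferase reagent was added for 10 min and luminescence read.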
FLuc counter: qHTS profiling assay for firefly luciferase inhibitor/activator using purifed enzyme and Km concentrations of substrates (counterscreen for miR-21 project). Luciferin 4-monooxygenase (Photinus pyralis), P08659. purified FLuc, Km substrates, luminescence inhibition. Potency, µM (series often up to 57.5 µM), without a hit: at the top dose activity change, negative = inhibition, most hits filed as inhibitors. 360,000 tested, 6.9% active;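 also: plate controls were vehicle for no effect and reference inhibitor for full effect; nearly all actives have a fitted effect of over 55% in size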
Target sequence (P08659 whole entry, looked up): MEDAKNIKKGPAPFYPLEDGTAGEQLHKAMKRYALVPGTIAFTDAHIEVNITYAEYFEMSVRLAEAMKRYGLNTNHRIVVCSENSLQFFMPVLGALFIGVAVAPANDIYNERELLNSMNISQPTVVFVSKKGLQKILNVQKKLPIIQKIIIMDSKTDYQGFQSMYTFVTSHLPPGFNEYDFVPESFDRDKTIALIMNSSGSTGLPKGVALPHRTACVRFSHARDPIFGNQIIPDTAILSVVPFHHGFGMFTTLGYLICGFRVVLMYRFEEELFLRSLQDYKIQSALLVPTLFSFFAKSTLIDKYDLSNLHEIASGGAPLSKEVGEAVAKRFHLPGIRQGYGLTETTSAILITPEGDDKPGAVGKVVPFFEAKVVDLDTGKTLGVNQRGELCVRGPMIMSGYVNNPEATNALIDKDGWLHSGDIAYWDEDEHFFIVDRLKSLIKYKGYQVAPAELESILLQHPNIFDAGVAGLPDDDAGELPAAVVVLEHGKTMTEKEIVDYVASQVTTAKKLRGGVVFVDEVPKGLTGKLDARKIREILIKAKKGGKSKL
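Biochemical qHTS of compounds, final roughly 60 µM downward over six points, against 10 nM purified firefly luciferase using Km concentrations of substrates (10 uM D-luciferin, 10 uM ATP) in Tris acetate pH 7.5 buffer; luminescence output.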
uPA generation: qHTS for Inhibitors of Cell Surface uPA Generation; cell surface uPA generation assay, qHTS; Potency, µM (titrated, usually from 38.3 µM), for inactives: at the highest dose activity change, negative = inhibition, actives largely listed as inhibitors; 330,000 tested, 0.31% active; active = well fitted inhibition curve with a large enough effect; inconclusive = small, poorly fitted or top-dose-only effect; inactive = no such curve, though single readings can be large or run the other way; tested in mouse RAW 264.7 cells; also: % is scaled to controls: 0 for no effect and ±100 for the full control effect; nearly all actives have a fitted effect of over 55% in size
An asterisk follows results filed as active; ? = inconclusive; . = not tested or not shown; [ ] = dose if it differs, or a comment. Unless noted, calls follow the shape of the dose curve; as a rule, active = well fitted curve in the direction sought with a large enough effect; inconclusive = small, poorly fitted or top-dose-only effect, or another doubt; inactive = no such curve, though single readings can be large; an effect the other way counts as inactive or inconclusive. Potency is read from the fitted curve at half-maximal effect.

SMILES	SMN2 splice enh	ELG1 genotox	Rab9 prom act	NPC1 promoter act	FLuc counter	uPA generation
CCOc1ccc(-c2nc(CSc3nnc(N)s3)cs2)cc1	?	5.01µM*	?	?	1.9µM*	-4.4%
O=C(Nc1nc(-c2ccccn2)cs1)C1CC1	?	0.3%	?	?	?	-23.6%
Cc1cc(=O)n(CC(=O)NCCC(C)C)c2c1c(C)nn2C	.	.	.	.	0.7%	.
CC(=O)c1ccc(OCc2cc(C(=O)N3CCCCC3c3cccnc3)no2)cc1 (centres undefined)	.	?	?	?	26.9µM*	-4.3%
CCCCOC(=O)c1ccc(NC(=O)c2cc(=O)c3ccccc3o2)cc1	4.0%	.	.	.	0.0%	.
Cc1nc2ccc(NC(=O)N(C)c3ccccc3)cc2s1	22.4µM*	?	?	?	13.5µM*	4.2%
O=C(Nc1ccc(OCc2ccccc2Cl)cc1)c1cccnc1	.	1.9%	1.2%	-2.7%	?	?
CC(=O)c1ccc(OCc2cc(C(=O)N(C)CCOc3ccc(C)cc3)no2)cc1	.	2.91µM*	3.98µM*	2.51µM*	9.53µM*	-9.2%
O=C(O)[C@@H](O)[C@@H](O)[C@@H](O)[C@@H](O)c1nc2ccccc2s1	-5.6%[9.22 µM]	.	.	.	.	.
CCN(CC(=O)NCCN1CCOCC1)S(=O)(=O)c1ccc(F)cc1	.	0.3%	0.6%	-0.4%	1.4%	2.9%
O=C(N/N=C\c1ccco1)Nc1cccc(Cl)c1	10µM*	?	2.51µM*	3.16µM*	19µM*	-0.5%
COc1cc(NC(=O)C(C)C)ccc1NC(=O)c1cc2ccccc2o1	.	?	3.16µM*	2.24µM*	7.57µM*	14.1µM*
COCCN(C(=O)CSCC(=O)Nc1ccc(C)cc1)c1c(N)n(CC(C)C)c(=O)[nH]c1=O	.	-1.8%	-4.1%	-0.6%	-1.1%	-0.5%
O=C(Nc1nc(-c2cc3ccccc3oc2=O)cs1)c1ccco1	6.3%	2.8%	15.7%	29.9%	?	-1.2%
O=C(Nc1n[nH]c(=S)s1)c1ccc2ccccc2c1	.	?	0.794µM*	1.12µM*	26.9µM*	3.2%
Cc1ccc(C(=O)NCCc2ccncc2)cc1	?	?	?	?	21.3µM*	.
C/C(=N/NC(=O)c1cc(O)c(O)c(O)c1)c1ccc([N+](=O)[O-])cc1	10.6%	2.4%	2.9%	-2.3%	?	-0.6%
Cc1cccc(Cn2nnc3c(=O)[nH]c(C4CCN(C(=O)c5ccc(F)cc5)CC4)nc32)c1	-2.6%	.	.	.	4.0%	.
Cc1csc(NC(=O)c2nc3nc(C)cc(C)n3n2)n1	11.2µM*	?	3.98µM*	3.55µM*	21.3µM*	-2.0%
Cn1c(CN2CCCCC2)nc2cc(NC(=O)c3cccs3)ccc21	-40.0%	14.2%	-2.9%	4.4%	?	8.7%
COc1cc(/C=N/NC(=O)c2ccc(-c3ccccc3)cc2)cc(OC)c1OC	19.0%	-6.9%	12.6%	8.5%	10.7µM*	-15.5%
CCOC(=O)c1ccccc1NC(=O)N1CCOc2ccc(Cl)cc21	.	.	.	.	-9.4%	.
COC(=O)NC(/C=C/c1ccccc1)C(C(C)=O)C(=O)OC (centres undefined)	-7.5%	.	.	.	.	.
O=c1c2ccccc2n(Cc2c(F)cccc2Cl)c(=O)n1CCc1ccccc1	-1.4%	.	.	.	-11.4%	.
Cc1ccc(NC(=S)NNC(=O)c2ccco2)cc1	11.2µM*	1.3%	?	-0.6%	?	.
